Rows were chosen to be rich in hits. Some 6.6% of all compounds tested hit in one or more screens of this group.
TGFb inhibitor: TGF-b pathway inhibition. 410,000 tested, 1.2% active. HepG2 CAGA-GFP TGF-b/SMAD3 reporter, GFP fluorescence, 18 h; TGF-beta stimulated, 500 pg/mL final. Potency, µM (doses to about 46.1 µM), for inactives: top-dose activity, negative = inhibition, actives largely listed as inhibitors; also: % is scaled to controls: 0 for no effect and ±100 for the full control effect; nearly all actives have a fitted effect of over 65% in size
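First, reporter cells (HEPG2 CAGA-GFP) rested 2 h at 37 degrees C. Next, compounds were pinned in and TGF-beta added to 500 pg/mL final. After 18 h, GFP was imaged per cell and summed per well.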
HepG2 tox: kills HepG2 cells in TGF-b inhibitor counter-screen | HepG2 CAGA-GFP viability, ATP luminescence, 18 h | AID 588856 | Potency, µM (titrated, usually from 46.1 µM), inactives show at the top dose activity change, negative = cytotoxicity, actives largely listed as cytotoxic | 410,000 tested, 0.76% active
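CellTiter-Glo luminescence gave cytotoxicity after 18 hours at 37 degrees C. The cells were HepG2 CAGA-GFP in 1% FBS DMEM, stimulated with 500 pg/mL TGF-beta after compound addition. %Activity was normalised to no-cell wells (complete cell-killing) and DMSO (no toxicity), and curves were fitted and classified.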
KB-V1 cytotox: KB-V1 MDR subline cytotoxicity; KB-V1 MDR cells viability, CellTiter-Glo, 72 h; AID 1347076; 400,000 tested, 3.4% active; Potency, µM (doses to about 46.1 µM), actives largely listed as cytotoxic; also: % is scaled to controls: 0 for no effect and ±100 for the full control effect; nearly all actives have a fitted effect of over 60% in size
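KB-V1 cells (P-gp-expressing MDR subline of KB-3-1) in phenol-red-free DMEM with 10% FBS were exposed to library compounds over a concentration series for 72 h at 37 degrees C. Viability read by CellTiter-Glo luminescence; concentration-effect curves fitted after normalization.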
KB-3-1 cytotox: KB-3-1 parental cell cytotoxicity | Potency, µM (titrated, usually from 46.1 µM), most hits filed as cytotoxic | KB-3-1 viability, CellTiter-Glo ATP luminescence, 72 h | 400,000 tested, 1.4% active | AID 1347075; also: % is scaled to controls: 0 for no effect and ±100 for the full control effect; nearly all actives have a fitted effect of over 60% in size
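Cytotoxicity measured as CellTiter-Glo luminescence after 72 h at 37 C. Compound titrations were pinned onto drug-naive KB-3-1 parental adenocarcinoma cells grown in DMEM with 10% FBS, and normalized data fitted to concentration-response curves.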
HT1080 IDH1KD tx: HT-1080 IDH1 knockdown cell toxicity (counter line); HT-1080 IDH1 knockdown viability, ATP luminescence, 48 h; Potency, µM (titrated, usually from 46.1 µM), for inactives: at the top dose activity, negative = toxicity, actives largely listed as cytotoxic; 360,000 tested, 2% active;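 also: 0% = DMSO wells and -100% = cell-free medium wells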
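Viability of IDH1-knockdown HT-1080 fibrosarcoma cells was assessed by CellTiter-Glo after 48 h at 37 °C with titrated compound; concentration-effect curves were classified by fit quality and response size.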
HT1080NT lethal: kills 2HG-producing HT-1080-NT fibrosarcoma cells; 360,000 tested, 1.6% active; Potency, µM (top dose mostly 46.1 µM), without a hit: at the top dose activity, negative = less viability, usual class: cytotoxic; HT-1080-NT fibrosarcoma viability, CellTiter-Glo ATP luminescence, 48 h;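 also: NT is the 2HG producing partner of a matched IDH1 knockdown line; 0% = DMSO-treated cells and -100% = media-only wells without cells; nearly all actives have a fitted effect of over 55% in size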
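HT-1080-NT fibrosarcoma cells (2HG-overproducing), 750 cells/well in RPMI with 5% FBS, dosed after 2 h and incubated 48 h at 37C. CellTiter-Glo luminescence normalized to DMSO and no-cell wells; concentration-response curves fitted and classed.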
The depositor's hits bear a star. Calls follow the shape of the dose curve; as a rule, active = well fitted curve in the direction sought with a large enough effect; inconclusive = small, poorly fitted or top-dose-only effect, or another doubt; inactive = no such curve, though single readings can be large; an effect the other way counts as inactive or inconclusive. Potency is read from the fitted curve at half-maximal effect.

Screening CC1(O)CCC2C3CCC4=CC(=O)CCC4=C3C=CC21C (stereo unspecified) returned TGFb inhibitor 19%, HepG2 tox -15%, KB-V1 cytotox 9.2µM*, KB-3-1 cytotox inconclusive, HT1080 IDH1KD tx inconclusive and HT1080NT lethal -3%.
`COc1ccc(N/N=C/c2c(O)n(-c3ccc(C)c(C)c3)c(=O)[nH]c2=O)cc1` gave TGFb inhibitor -7%, HepG2 tox -10%, KB-V1 cytotox inconclusive, KB-3-1 cytotox inconclusive, HT1080 IDH1KD tx inconclusive and HT1080NT lethal inconclusive.
O=S(=O)(c1ccc(Nc2ccc(-c3ccc4c(c3)OCCO4)nn2)cc1)N1CCCC1 was read as TGFb inhibitor -12%, HepG2 tox -15%, KB-V1 cytotox inconclusive, KB-3-1 cytotox inactive, HT1080 IDH1KD tx inconclusive and HT1080NT lethal 16µM*.
For CN(C)c1ccc(C(=O)c2ccc(N(C)C)cc2)cc1 the results were TGFb inhibitor 3%, HepG2 tox -22%, KB-V1 cytotox inconclusive, KB-3-1 cytotox inconclusive, HT1080 IDH1KD tx 2.5µM* and HT1080NT lethal 7.1µM*.
Screening CNCC(O)c1cc(OCc2ccccc2)c(OCc2ccccc2)cc1F (stereo unspecified) returned TGFb inhibitor inconclusive, HepG2 tox -109%, KB-V1 cytotox 18µM* and KB-3-1 cytotox inconclusive.
Cc1ccc(-c2nc(CN3C(=O)CN=C(c4ccccc4Cl)c4cc(Cl)ccc43)c(C)o2)cc1 was read as TGFb inhibitor inconclusive, HepG2 tox -44%, KB-V1 cytotox inconclusive and KB-3-1 cytotox inconclusive.
For O=c1[nH]c2ccccc2n1C1CCN(C(c2nnnn2Cc2ccccc2)C2CC2)CC1 (stereo unspecified) the results were TGFb inhibitor -40%, HepG2 tox 0%, KB-V1 cytotox inconclusive, KB-3-1 cytotox inactive, HT1080 IDH1KD tx 21µM* and HT1080NT lethal inconclusive.
Cn1cc[n+](C)c1P(=S)(c1ccccc1)c1ccccc1 was read as TGFb inhibitor -39%, HepG2 tox -1%, KB-V1 cytotox inactive, KB-3-1 cytotox inactive, HT1080 IDH1KD tx 4% and HT1080NT lethal -1%.
Screening C[C@@H]1O[C@@H](O[C@@H]2C=C3CC[C@@H]4[C@@H](CC[C@]5(C)[C@H](c6ccc(=O)oc6)CC[C@@]45O)[C@@]3(C)CC2)[C@H](O)[C@H](O)[C@H]1O returned TGFb inhibitor 0.32µM*, HepG2 tox -61%, KB-V1 cytotox 0.92µM* and KB-3-1 cytotox 0.012µM*.
Cc1ccc(NC(=O)Nc2ccc3nc(N4CCN(C)CC4)cc(C)c3c2)cc1F was read as TGFb inhibitor 26%, HepG2 tox -23%, KB-V1 cytotox inactive and KB-3-1 cytotox inconclusive.
Screening O=C(NCCN1CCC2(CC1)C(=O)NCN2c1cccc(F)c1)c1ccc2ccccc2c1 returned KB-V1 cytotox inactive, KB-3-1 cytotox inconclusive, HT1080 IDH1KD tx 21µM* and HT1080NT lethal 15µM*.
Screening CCOc1cc(CNCCc2c[nH]c3ccccc23)cc(Cl)c1OC returned TGFb inhibitor 16µM*, HepG2 tox -94%, KB-V1 cytotox inconclusive, KB-3-1 cytotox inconclusive, HT1080 IDH1KD tx 21µM* and HT1080NT lethal 18µM*.
CCCCOP(=O)(c1ccc(N(C)C)cc1)C(O)c1ccc(OC)c(OC)c1 (stereo unspecified) was read as TGFb inhibitor 15%, HepG2 tox -21%, KB-V1 cytotox inactive, KB-3-1 cytotox inconclusive, HT1080 IDH1KD tx 2% and HT1080NT lethal 10%.
`CCOP(=O)(OCC)C(Nc1ccccc1)c1cccnc1` (stereo unspecified) gave TGFb inhibitor -4%, HepG2 tox -40%, KB-V1 cytotox inactive, KB-3-1 cytotox inactive, HT1080 IDH1KD tx 15% and HT1080NT lethal 0%.

High-throughput results: PubChem, National Center for Advancing Translational Sciences (NCATS)
